Screening data (PubChem)
GLP1R inv ag = qHTS of GLP-1 Receptor Inverse Agonists (Inhibition Mode); actives 1.6% (n = 410,000); HEK293 GLP-1R CRE-luciferase, luminescence, 24 h; GLP-1R form is constitutively active; Potency, µM (highest dose often 38.3 µM), inactives show at the top dose activity change, negative = inhibition, usual class: inhibitors; Glucagon-like peptide 1 receptor (Homo sapiens), P43220; AID 624417, 2012; also: potency is read from the fitted curve at half-maximal effect; % is scaled to controls: 0 for no effect and ±100 for the full control effect; nearly all actives have a fitted effect of over 55% in size
Target sequence (P43220 whole entry, looked up): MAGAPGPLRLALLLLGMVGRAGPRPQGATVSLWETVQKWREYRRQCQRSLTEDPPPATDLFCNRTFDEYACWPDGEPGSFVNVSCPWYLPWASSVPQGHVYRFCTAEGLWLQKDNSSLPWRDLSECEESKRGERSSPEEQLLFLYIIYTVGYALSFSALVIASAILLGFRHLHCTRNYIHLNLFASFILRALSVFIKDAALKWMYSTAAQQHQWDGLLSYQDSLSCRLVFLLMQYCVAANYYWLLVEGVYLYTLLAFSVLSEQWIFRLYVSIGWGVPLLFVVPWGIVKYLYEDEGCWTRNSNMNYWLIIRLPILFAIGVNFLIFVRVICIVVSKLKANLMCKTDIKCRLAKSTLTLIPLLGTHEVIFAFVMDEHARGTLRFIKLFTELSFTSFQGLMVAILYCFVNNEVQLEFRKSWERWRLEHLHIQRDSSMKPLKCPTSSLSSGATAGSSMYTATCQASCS
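Inverse agonism was detected as reduced cAMP-driven luciferase luminescence after 24 h compound treatment. The cells were HEK293 clones expressing constitutively active human GLP-1R with the reporter. Reporter-only and GPR119 cell lines served as counterscreen controls.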
GLP1R cytotox = qHTS of GLP-1 Receptor Inverse Agonists: Cytotox Screen. Potency, µM (top dose mostly 38.3 µM), without a hit: at the top dose activity change, negative = inhibition, most hits filed as inhibitors. HEK293 cAMP-luciferase reporter cells, luminescence, 24 h. AID 624418, 2012. actives 0.13% (n = 410,000);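 also: loss of luciferase light is scored as toxicity; potency is read from the fitted curve at half-maximal effect; % is scaled to controls: 0 for no effect and ±100 for the full control effect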
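Quantitative HTS format, 1536 wells, 200 cells/uL seeded. Compounds: 23 nL, 24 h, 37 °C. Detection: luciferase reagent, luminescence at 12 min RT; decreased signal taken as cytotoxic.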
LDHA inh = qHTS assay for inhibitors of human lactate dehydrogenase. purified LDHA, NADH/diaphorase-resazurin fluorescence; hits give low values. actives 0.15% (n = 480,000). L-lactate dehydrogenase A chain (Homo sapiens), P00338. activity change, % (values are at about 110 or 230 µM). AID 1347041, 2019; in the data active = activity change below about -30%; inconclusive = mostly about -25% to -30%;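 also: plate controls were DMSO wells for no effect and wells without enzyme for full effect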
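LDH5 2 nM; NADH 0.06 mM, pyruvate 0.2 mM; 200 mM Tris pH 7.4, EDTA, Tween-20; 5 min RT. Detection: diaphorase 0.133 mg/mL + resazurin 37 µM, fluorescence ex540/em590 at 0 and 20 min; normalized to enzyme-free and DMSO wells.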
ClpP mod = qHTS Assay for Activators of ClpP; ATP-dependent Clp protease proteolytic subunit (Bacillus subtilis (strain 168)), P80244; actives 1.9% (n = 340,000); Potency, µM (top dose mostly 57.5 µM), for the others: top-dose activity change, negative = active; purified B. subtilis ClpP, FRET peptide cleavage, 20 min; active = well fitted falling curve with a large enough effect; inconclusive = small, poorly fitted or top-dose-only effect; inactive = no such curve, though single readings can be large or run the other way; also: potency is read from the fitted curve at half-maximal effect; the source files actives as falling curves though it sought activators and does not explain the sign; nearly all actives have a fitted effect of over 65% in size
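FRET quenching reversal measured ClpP activation: 10 microg/mL B. subtilis ClpP at pH 8 with the FRET-FV decapeptide, read at 430 nm after 320 nm excitation. The 20-min minus 0-min signal was scaled between DMSO/no-enzyme wells and ADEP (5.8 microM final).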
p53 reactivator = qHTS assay for re-activators of p53 using a Luc reporter; actives 0.063% (n = 320,000); H1299 p53-A138V BP100-luciferase reporter, luminescence, 24 h; Potency, µM (doses to about 92.2 µM), without a hit: at the top dose activity change, positive = activation, usual class: activators; AID 504706, 2011; also: potency is read from the fitted curve at half-maximal effect; % of control where 0% means no effect; nearly all actives have a fitted effect of over 45% in size
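H1299 (p53-null), stable ts p53-A138V + BP100-Luc; 1000 cells/well, Opti-MEM/10% FBS; cpd 4 pt, 1:5; 24 h, 37 deg C, 5% CO2; detection reagent 10 min RT; luminescence.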
GLP-1R agonist = qHTS of GLP-1 Receptor Agonists | Glucagon-like peptide 1 receptor (Homo sapiens), P43220 | HEK293 GLP-1R CRE-luciferase, luminescence, 4-6 h; cells express a hypersensitive GLP-1R form | Potency, µM (top dose mostly 45.6 µM), inactives show top-dose activation, most hits filed as activators | actives 0.007% (n = 380,000); also: potency is read from the fitted curve at half-maximal effect; % of control where 0% means no effect
ClpP inh valid = qHTS Assay for Activators of ClpP: Hit Validation of Inhibitors; shares compounds with ClpP mod; purified B. subtilis ClpP, FRET-FV substrate cleavage, 20 min; Potency, µM (doses to about 57.5 µM), for inactives: top-dose activity change, negative = inhibition, actives largely listed as inhibitors; actives 40% (n = 470); AID 743245, 2014; also: potency is read from the fitted curve at half-maximal effect; % is scaled to controls: 0 for no effect and ±100 for the full control effect; nearly all actives have a fitted effect of over 70% in size
* marks the source's active call; other numbers are inactive results; u = inconclusive; x = no result given. Hits are enriched below; roughly 2.9% of the tested compounds scored in any of these assays. Unless noted, calls follow the shape of the dose curve; as a rule, active = well fitted curve in the direction sought with a large enough effect; inconclusive = small, poorly fitted or top-dose-only effect, or another doubt; inactive = no such curve, though single readings can be large; an effect the other way counts as inactive or inconclusive.

SMILES | GLP1R inv ag | GLP1R cytotox | LDHA inh | ClpP mod | p53 reactivator | GLP-1R agonist | ClpP inh valid
CCC(C)NC(=O)c1cnn2c(C)c3c(nc12)CCCC3 (configuration not stated) | 34.7% | -6.9% | 12.7 | 10µM* | 7.6% | 31.2% | 21.7µM*
CC(=O)N1CC(c2ccccc2)C(c2ccc(Cl)cc2)=N1 (configuration not stated) | u | -4.5% | 1.1 | u | -7.0% | 29.7% | x
CCCCC(=O)Nc1cc2nn(-c3ccc(OC)cc3)nc2cc1C | 0.0% | 2.0% | -18.0 | 1µM* | u | -4.4% | 24.3µM*
CN(C(=O)Cc1c(C(=O)O)n(C)c2ccccc12)c1ccc(Cl)cc1 | -2.0% | 7.5% | -7.3 | -1.0% | -2.1% | -1.7% | x
Cc1cc(C)n2nc(NCc3ccccc3)nc2n1 | 4.3% | 4.6% | 0.0 | 10µM* | x | 1.3% | 24.3µM*
Cc1ccc(C2Nc3ccccc3-c3nc4ccccc4n32)o1 (configuration not stated) | 6.6% | 6.9% | 0.4 | 0.708µM* | u | 6.7% | 10.9µM*
CCN(CC)CCCNC(=O)c1cc(-c2ccc(O)cc2)on1 | 14.2% | 2.4% | 2.4 | -0.5% | -1.6% | -0.4% | x
Oc1ccc(/C=C/c2ccc(/C=C/c3ccc(O)cc3)c(Br)c2)cc1 | x | x | x | x | x | x | -18.9%
CCOC(=O)C(=NC1CCS(=O)(=O)C1)NNc1cc(Cl)ccc1Cl (configuration not stated) | u | u | -2.2 | x | -6.4% | 1.1% | x
CCOC(=O)c1sc2ccccc2c1OC(=O)c1ccccc1 | u | -30.9% | -4.7 | -3.4% | -1.0% | -12.6% | x
Cc1c(C(=O)Nc2ccc(-c3nc4cc(Cl)ccc4o3)cc2)oc2ccccc12 | 11.2% | 1.1% | -2.0 | 8.91µM* | x | x | 15.3µM*
CCNc1nc(NCC)n2c(SCC(=O)Nc3ccc(OC)c(OC)c3)nnc2n1 | 10.2% | -13.6% | -2.7 | 46.2% | 5.3% | 0.1% | 0.1%
CCN(CC)CCCNC(=O)c1cn(CCOC)c(=O)c2c1c1ccccc1n2C | -9.2% | 1.1% | -0.1 | 10µM* | -2.2% | -6.9% | 21.7µM*
COc1cccc(-c2cn3c(n2)sc2cc(C(=O)NC4CCCCCC4)ccc23)c1 | 15.3% | 0.5% | -12.4 | 3.98µM* | x | x | 24.3µM*
COC(=O)[C@H](CCSC)NC(=O)NCc1ccccc1F | -6.1% | 7.8% | 3.7 | 1.1% | -5.1% | 17.8% | x
CCOC(=O)c1cnc(Cc2ccccc2)[nH]c1=O | 6.2% | 0.6% | -0.7 | -1.2% | x | -4.5% | x
Cc1ccccc1C(=O)Nc1cccc(NC(=O)c2ccc(-c3ccc(Br)cc3)o2)c1 | -30.4% | u | -9.5 | 139.3% | 5.0% | 5.1% | u
CCOc1ccc(N(C(=O)CNC(=O)c2ccco2)C(C(=O)NC2CCCC2)c2cccnc2)cc1 (configuration not stated) | 12.9% | 10.1% | -4.1 | x | 2.5% | 1.0% | x
CC(=O)Nc1ccc(NC(=O)c2ccc(N(C)S(=O)(=O)c3ccc(C)cc3)cc2)cc1 | -29.6% | u | -7.3 | 100.7% | -4.3% | -0.5% | u
Cc1nc2ccc([N+](=O)[O-])cc2c(=O)n1Cc1ccccc1Br | u | -3.7% | 3.1 | 41.3% | -1.1% | -2.4% | -0.6%
COc1ccc(NC(=S)N2CCN(S(=O)(=O)c3ccc(F)cc3)CC2)cc1OC | 11.4% | 6.2% | -7.0 | -2.1% | -3.6% | -2.0% | x
